AHR activator – AHR activators, primary screen, cell-based, luminescence, luciferase reporter, human | Aryl hydrocarbon receptor (Homo sapiens), P35869 | AHR-responsive luciferase reporter cells | activation, % at 5 µM | actives 2.5% (n = 320,000) | AID 2796, 2010; in the data active = activation above about 47%;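 also: 0% = vehicle wells and 100% = reference agonist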
Efflux pump inh – inhibitors of Candida efflux pumps in yeast, primary screen, S. cerevisiae, Nile Red, multiplex. actives 0.44% (n = 330,000). inhibition, % at 10 µM. S. cerevisiae Candida pump triplex;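 active = plate passing quality check with inhibition over a set limit, or well fluorescence over plate mean plus 4 SD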;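 also: Nile Red retained in pooled yeast measured as flow cytometry median fluorescence; 0% = buffer negative control and 100% = Enniatin B positive control; higher means more Nile Red kept so more efflux inhibition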
SUMO Mot1 rescue – yeast Mot1-301 growth rescue at high temperature, primary screen, SUMOylation pathway inhibitor project, S. cerevisiae, ATP luminescence, 38.5C; S. cerevisiae Mot1-301 growth rescue; percent above DMSO median, 100 means doubled; growth rescue, % at 18.8 µM; actives 1% (n = 320,000);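 active = every valid replicate shows activation above 250% relative to neutral control wells; inactive = the rest, any valid replicate at or below 250%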;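 also: OY570 slx delta 5 strain wells were the positive control but not used for scaling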
ALR H2O2 inh – inhibitors of human ALR sulfhydryl oxidase, primary screen, biochemical, H2O2 detection, HRP-luminol luminescence, single point | inhibition, % (test concentration not listed) | actives 3.8% (n = 290,000) | purified ALR, DTT oxidation | FAD-linked sulfhydryl oxidase ALR (Homo sapiens), P55789 | AID 485317, 2010;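 active = mean replicate inhibition above about 79%, with every replicate also reaching it, limit read from the data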
Target sequence (P55789 whole entry, looked up): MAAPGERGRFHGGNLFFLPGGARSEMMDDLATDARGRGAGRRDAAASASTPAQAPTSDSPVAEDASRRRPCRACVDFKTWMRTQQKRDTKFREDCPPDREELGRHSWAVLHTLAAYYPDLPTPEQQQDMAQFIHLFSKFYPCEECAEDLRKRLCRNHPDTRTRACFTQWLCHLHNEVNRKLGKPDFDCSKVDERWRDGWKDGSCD
VLA-4 inh – inhibition in human VLA-4 binding assay, primary screen, VLA-4 allosteric modulator project, MLPCN library, flow cytometry, VLA-4 expressing cells. Integrin alpha-4 (Homo sapiens), P13612. inhibition, % (about 7 µM as worked out from the volumes in the protocol). actives 0.2% (n = 330,000). ligand binding flow cytometry; in the data active = inhibition above about 50%
Bfl-1 A1 inh – caspase 3/7 activation in MEF A1-2A-BIM cells, primary screen, A1 inhibitor project, cell-based, luminescence, HTS; Caspase-Glo 3/7 luminescence, 3 h; percent of clofoctol response, vehicle zero; actives 0.066% (n = 330,000); caspase activation, % (concentration not given with the values); AID 2462, 2010;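 active = over half of replicate activation scores above 10%, or exactly half above 10 with the replicate mean above 10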
Cmpd fluor yeast – counter-screen for efflux pump inhibitors: compound fluorescence; shares compounds with Efflux pump inh; S. cerevisiae AD/pABC3, flow cytometry; fluorescence ratio to DMSO, % at 10 µM; actives 4% (n = 1,700);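 active = fluorescence ratio to DMSO above its plate's cutoff, the plate mean ratio plus 5 SD, cut at about 210% in these data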;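 also: unstained yeast with no Nile Red so the signal is compound autofluorescence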
Mdr1 pump inh – inhibitors of Candida albicans Mdr1 efflux, confirmation, flow cytometry, singleplex, Cherry Pick1 set; inhibition, % at 10 µM; S. cerevisiae AD/CaMDR1, Nile Red efflux; shares compounds with Efflux pump inh; AID 588518, 2011; actives 1% (n = 1,700); in the data active = inhibition above about 26%;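 also: 0% = DMSO vehicle and 100% = reference inhibitor; higher means more Nile Red retained so more efflux inhibition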
CaCdr2 efflux inh – inhibitors of Candida albicans Cdr2 efflux pump, confirmation, S. cerevisiae AD/CaCDR2, flow cytometry, cherry pick 1, singleplex; shares compounds with Efflux pump inh; Nile Red retention; Nile Red retention ratio vs DMSO, % at 10 µM; actives 4% (n = 1,700); AID 588520, 2011; in the data active = Nile Red retention ratio vs DMSO above about 190%;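 also: higher ratio means more blocking of Cdr2 efflux of the dye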
Cdr1 pump inh – inhibitors of Candida albicans Cdr1 efflux pump, confirmation, S. cerevisiae AD/CaCDR1, flow cytometry, cherry pick 1, singleplex. shares compounds with Efflux pump inh. Nile Red efflux. inhibition, % at 10 µM. actives 1% (n = 1,700). AID 588522, 2011;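 active = inhibition above the screen-wide mean plus twice its standard deviation, cut at about 32% in these data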
* = called active by the depositor; i = inactive; nt = not tested or not shown. In the library only some 7.2% were active in any assay of this set; here they are far more common.

SMILES	AHR activator	Efflux pump inh	SUMO Mot1 rescue	ALR H2O2 inh	VLA-4 inh	Bfl-1 A1 inh	Cmpd fluor yeast	Mdr1 pump inh	CaCdr2 efflux inh	Cdr1 pump inh
C/C(=N\NC(=O)CSCc1ccccc1Br)c1cccc([N+](=O)[O-])c1	-1	6.5*	0	-4	-3	0	100	0	96	0
C=CCn1c(SCC#N)nc2ccccc2c1=O	11	0.6*	-1	0	-2	0	93	0	106	0
CNC(=O)N(O)C1N(c2ccccc2)C(=S)SC1(C)C (centres undefined)	0	8.0*	-15	-1	-8	0	99	0	114	0
CCOc1ccc(S(=O)(=O)N2CCN(S(=O)(=O)c3ccc(C(C)=O)cc3)CC2)cc1	1	1	-9	-7	5	1	nt	nt	nt	nt
COc1ccc(C(=O)COC(=O)c2nc3nccc(C)n3n2)cc1F	2	0	-5	0	0	1	nt	nt	nt	nt
CCCCCCCCCCOC(=O)Cn1c(COc2cccc(C)c2)[n+](C)c2ccccc21	-3	1.0*	69	-42	2	-1	110	0	120	0
CC1CC(C)CN(S(=O)(=O)c2cc(C(=O)O)c(Cl)s2)C1 (centres undefined)	-1	9.7*	-6	-1	-52	-1	101	0	94	0
CCCc1nnc(NC(=O)CCC(=O)N2CCN(C3CCCC3)CC2)s1	-1	0	-3	-17	2	0	nt	nt	nt	nt
Cn1cccc1/C=C(/C#N)C(N)=S	-3	2	nt	nt	-3	1	nt	nt	nt	nt
CC(=O)Nc1ccccc1OC(C)C(=O)NC(C)c1ccc(F)cc1 (centres undefined)	7	5.8*	167	18	-3	1	117	0	131	0
Cc1cc(C(=O)NNC(=S)NCC(C)C)no1	-2	0	10	2	8	0	nt	nt	nt	nt
CCN(CC)CCNC(=O)c1cc2c(s1)-c1ccccc1SC2	4	0	0	-5	14	0	nt	nt	nt	nt
CCOC(=O)Cn1c(=O)c(F)cn(Cc2ccc(OC)c([N+](=O)[O-])c2)c1=O	nt	0	45	1	1	0	nt	nt	nt	nt
Nc1ncnc2c1nc(N1CCCCC1)n2[C@@H]1O[C@H](CO)[C@@H](O)[C@H]1O	1	2.3*	-15	-1	0	0	104	0	92	0
CC(=O)N1CCN(CC(=O)c2ccc(Br)cc2)CC1	5	0	-7	nt	13	0	nt	nt	nt	nt
CCOc1ccccc1-c1n[nH]c(=S)o1	30	0	-5	37	-5	1	nt	nt	nt	nt
CC[C@H]1C/C=C\Cc2ccccc2[C@H](C(=O)C[C@@H](O)CC(C)=O)OC1=O	0	0	-16	nt	-10	-1	nt	nt	nt	nt
COc1ccc(CNC(=O)CN2C(=O)NC3(CCCc4sccc43)C2=O)cc1OC (centres undefined)	1	-1	-4	-6	9	2	nt	nt	nt	nt
COc1cc(/C=C2\SC(=S)N(Nc3ncc(C(F)(F)F)cc3Cl)C2=O)ccc1O	2	0	-7	23	i	1	478*	0	97	0
CCC(COC)NC(=O)CCc1nnc(Cc2cccc(C(F)(F)F)c2)o1 (centres undefined)	4	0	-7	nt	-8	-1	nt	nt	nt	nt
Cc1noc(C)c1COc1cccc(C(=O)Nc2ccc(OCc3ccccc3)cc2)c1	-4	0	5	0	0	-3	nt	nt	nt	nt
Cc1ccc(C)c(S(=O)(=O)Nc2ccc(O)c(Sc3ncn[nH]3)c2)c1	1	0	4	99*	-36	1	105	0	97	0
COc1ccc(NC(=O)CSc2nnc(Cc3cccs3)n2C)cc1	6	0	7	-11	11	0	nt	nt	nt	nt
COc1ccc(CCNC(=O)C2CCN(S(=O)(=O)N3CCC4(CC3)OCCO4)CC2)cc1OC	-2	1.3*	14	-5	0	0	103	0	105	0
Cc1ccc(CN2C(=O)C(Cc3ccccc3)Nc3ncnc(N4CCCCC4)c32)cc1 (centres undefined)	3	0	39	-1	-4	1	nt	nt	nt	nt
SMILES	AHR activator	Efflux pump inh	SUMO Mot1 rescue	ALR H2O2 inh	VLA-4 inh	Bfl-1 A1 inh	Cmpd fluor yeast	Mdr1 pump inh	CaCdr2 efflux inh	Cdr1 pump inh
CC1CCCCN1CC(=O)c1c(N)n(Cc2ccccc2)c(=O)n(C)c1=O (centres undefined)	0	0	-10	nt	-2	1	nt	nt	nt	nt
Cc1cc(Br)ccc1OCCCCN1CCC(C)CC1	0	0	115	-1	9	1	nt	nt	nt	nt
Cc1ccc(N=C2NC(=O)/C(=C\c3cccs3)S2)cc1C	36	6.8*	-4	0	9	1	101	0	134	0
Cc1csc(NC(=O)CCNS(=O)(=O)c2ccc3c(c2)c(=O)n(C)c(=O)n3C)n1	1	6.7*	7	-1	16	0	98	0	105	0
O=C(CSc1ccc(Br)cc1)N1CCN(S(=O)(=O)c2ccccc2)CC1	-1	2.0*	9	-10	-2	0	104	0	105	0
O=C(CN1CCN(Cc2ccccc2Cl)CC1)N=Nc1c(O)[nH]c2ccccc12	4	13*	2	-9	2	0	107	0	99	0

High-throughput results: PubChem BioAssay, several laboratories
